The results in this text go back to PubChem BioAssay (EPA / NIEHS).

Molecules are shown by their SMILES. Active and inactive are the calls of the source. Rule for the calls: active = hit-call score of the fitted dose curve at least 0.9, where 1 is the maximum; inactive = score below 0.9.

One assay is described as follows: CCTE_Shafer_MEA_acute_firing_rate_mean: CCTE's Neural Acute Assay for Mean Firing Rate, Shafer Lab (AID 2284009).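 Note: analyzed for loss of signal so actives lower firing rate relative to DMSO.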 The gist of the method: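 Read-out: well-mean spike rate (spikes/recording length/electrodes), % change from 40 min pre-dose baseline to 40 min with compound. Rat cortical cultures, DIV 13 or 15, 37 C; 0.03-40 uM; DMSO as negative control.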
`Cc1nc(N(C)C)nc(OC(=O)N(C)C)c1C`: the molecule was called inactive. Same read-out and setting: in the case of `N#CN=C1SCCN1Cc1ccc(Cl)nc1` it was “inactive”; in that of `CCCN(CC)CC1COC2(CCC(C(C)(C)C)CC2)O1` (configuration not stated), “inactive”. On to `C=C(C)CN(CC)c1c([N+](=O)[O-])cc(C(F)(F)F)cc1[N+](=O)[O-]`, for which the AC50 is 31.9 µM (active). For `CCCC(=NOCC)C1=C(O)CC(CC(C)SCC)CC1=O` (configuration not stated), the AC50 was 11.1 µM (active). As to `Clc1nc(Cl)nc(Nc2ccccc2Cl)n1`, the outcome was inactive. On the same count and under the same terms, in the case of `CC1(C)C(C(=O)OC(C#N)c2cccc(Oc3ccccc3)c2)C1(C)C` (configuration not stated) it was “inactive”.

As to `O=C(Nc1ccccc1-c1ccc(Cl)cc1)c1cccnc1Cl`, the result was inactive.

Turning to `CNC(=O)Oc1cccc2ccccc12`, the outcome was inactive. Same read-out and setting: the same measure for `CC(C)C1(C)N=C(c2ncccc2C(=O)O)NC1=O` (configuration not stated): “inactive”. Turning to `CCOc1cc(C(C)(C)C)ccc1C1COC(c2c(F)cccc2F)=N1` (configuration not stated), the AC50 was 3.32 µM (active).

The nature of a further assay: CCTE_Harrill_HTTr_Viability_MCF7: CCTE's 6-hour Cell Viability Assessment for the High-Throughput Transcriptomics (HTTr) Platform, in MCF-7 cells cultured in DMEM + 10% fetal bovine serum, Harrill Lab (AID 2284010). The gist of the method:
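Viability measured through PI dye exclusion by high-content imaging at 6 h post-dosing.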
`CS(=O)(=O)c1ccc(C(=O)C2C(=O)CCCC2=O)c([N+](=O)[O-])c1`: the outcome was inactive. Regarding `CCC(C)n1c(=O)[nH]c(C)c(Br)c1=O` (configuration not stated), the result was inactive. Same read-out and setting: in the case of `CC(C)Nc1nc(Cl)nc(NC(C)C)n1` it was “inactive”; in that of `CSC(=O)c1c(C(F)F)nc(C(F)(F)F)c(C(=O)SC)c1CC(C)C`, “inactive”. The same measure, in the same setting: in the case of `COP(=O)(OC)O/C(C)=C/C(=O)N(C)C` it was “inactive”.

Take `Cc1nc(N(C)C)nc(OC(=O)N(C)C)c1C`: the result was inactive. On the same count and under the same terms, the same measure for `N#CN=C1SCCN1Cc1ccc(Cl)nc1`: “inactive”. Still for that read-out and setting: the same measure for `Nc1cnn(-c2ccccc2)c(=O)c1Cl`: “inactive”; for `CCCN(CC)CC1COC2(CCC(C(C)(C)C)CC2)O1` (configuration not stated): “inactive”.

As to `O=C(O)c1c(Cl)ccc2cc(Cl)cnc12`, the outcome was inactive. Take `COc1cc(OC)nc(NC(=O)NS(=O)(=O)c2ncccc2OCC(F)(F)F)n1`: the result was inactive. Same read-out and setting: in the case of `COC(=O)NC(=S)Nc1ccccc1NC(=S)NC(=O)OC` it was “inactive”; in that of `Nc1c(Cl)c(Cl)nc(C(=O)O)c1Cl`, “inactive”. As for `C=C(C)CN(CC)c1c([N+](=O)[O-])cc(C(F)(F)F)cc1[N+](=O)[O-]`, the result was inactive. The same measure, in the same setting: in the case of `CCCC(=NOCC)C1=C(O)CC(CC(C)SCC)CC1=O` (configuration not stated) it was “inactive”.

`CNC(=O)N(C)c1nnc(C(C)(C)C)s1`: the result was inactive. The same measure, in the same setting: the same measure for `CC(C)Oc1cccc(NC(=O)c2ccccc2C(F)(F)F)c1`: “inactive”; for `O=c1n(Cl)c(=O)n(Cl)c(=O)n1Cl`: “inactive”. Take `Clc1nc(Cl)nc(Nc2ccccc2Cl)n1`: the result was inactive.

Take `CC1(C)C(C(=O)OC(C#N)c2cccc(Oc3ccccc3)c2)C1(C)C` (configuration not stated): the result was inactive.

Turning to `O=P(O)(O)CCCl`, the result was inactive. The same measure, in the same setting: the same measure for `Cc1cc(C)nc(Nc2ccccc2)n1`: “inactive”; for `O=C(Nc1ccccc1-c1ccc(Cl)cc1)c1cccnc1Cl`: “inactive”; for `COC(=O)NS(=O)(=O)c1ccc(N)cc1`: “inactive”. As for `CNC(=O)Oc1cccc2ccccc12`, the result was inactive. Same read-out and setting: the same measure for `CC(C)C1(C)N=C(c2ncccc2C(=O)O)NC1=O` (configuration not stated): “inactive”; for `CC(C)NC(=O)N1CC(=O)N(c2cc(Cl)cc(Cl)c2)C1=O`: “inactive”. On to `CC1(C)CON(Cc2ccccc2Cl)C1=O`, for which the result was inactive. On the same count and under the same terms, the same measure for `CCOc1nc(C(Cl)(Cl)Cl)ns1`: “inactive”; for `CCOc1cc(C(C)(C)C)ccc1C1COC(c2c(F)cccc2F)=N1` (configuration not stated): “inactive”; for `COP(=S)(OC)Oc1ccc([N+](=O)[O-])c(C)c1`: “inactive”. As for `N#Cc1c(Cl)cccc1Cl`, the outcome was inactive. Take `CS(=O)(=O)c1cc(C(F)(F)F)ccc1C(=O)c1cnoc1C1CC1`: the result was inactive. As for `COc1cc(Cl)c(OC)cc1Cl`, the outcome was inactive. In the case of `CN=C=S`, the outcome was inactive. As for `CCNC(=O)NC(=O)C(C#N)=NOC`, the outcome was inactive.

By AC50 is commonly meant the concentration at which the activity in the assay is half-maximal.
